The results in this text go back to PubChem BioAssay (Tox21).

Inconclusive results are not listed. Calls of active or inactive are those of the source. Calls come from the whole dose curve; as a rule, active = well fitted cell-killing curve with a large enough effect in the repeat runs; inconclusive = weak or mixed curves; inactive = flat fitted curve, though single readings scatter.
% is set by controls: 0 for no effect and ±100 for the full control effect; potency is the fitted concentration of half-maximal effect.

The experiment in a line: qHTS RealTime-Glo MT Cell Viability Assay in HepG2 cells - 32 hour (AID 1224877). Note: nearly all actives have a fitted effect of over 55% in size. Conditions: RealTime-Glo luminescence; series mostly up to 76.8 µM; activity change, negative = cytotoxic: at the top concentration. The source says: U.S. Tox21 Program National Center for Advancing Translational Sciences [NCATS] NIH Chemical Genomics Center [NCGC] U.S. Environmental Protection Agency [EPA] National Institutes of Environmental Health Sciences [NIEHS] National Toxicology Program [NTP] U.S. Food and Drug Administration [FDA] Tox21 Assay Overview: Measure of cell viability is critical in the cell-base assay. Analysis of cell viability is necessary for the characterization of cell responses to cytotoxic drugs and environmental stress. A RealTime-Glo MT Cell Viability Assay to monitor cell viability in real time of continues cell culture during 40 hours of compound treatment was used to screen Tox21 10K library compounds in HepG2 cells. The RealTime-Glo MT Cell Viability Assay is a nonlytic, homogeneous, bioluminescent method to measure cell viability in real time using a simple, plate-based method. The assay involves adding NanoLuc luciferase and a cell-permeant prosubstrate to cells in culture. Viable cells reduce the proprietary prosubstrate to generate a substrate for NanoLuc luciferase. This substrate diffuses from cells into the surrounding culture medium, where it is rapidly used by the NanoLuc Enzyme to produce a luminescent signal. The signal correlates with the number of viable cells, making the assay well suited for cytotoxicity studies.
Tox21 Assay Protocol Summary: The mixture of HepG2 cell suspension and reagents were dispensed at 600cells/6 ul/well in 1536-well tissue culture treated black solid bottom plates using a Multidrop dispenser. After the assay plates were incubated at a 37 C/5% CO2 incubator for 5 hours, 23 nL of compounds dissolved in DMSO, positive and negative controls was transferred to the assay plate by a pintool work station. The plates were incubated at 37 C for 40 hours. The luminescence intensity were measured at 0h, 8h, 16h, 24h, 32h and 40h time points using ViewLux plate reader during compound treatment.
A general note: In qHTS, concentration-response curves come from the screen itself.
For the molecule `CN1CCCN(C(c2ccccc2)c2ccc(Cl)cc2)CC1` (stereo not given), the Potency is 23.9 µM (active).

For `CCOC(=O)c1ccc(NC(=O)CN2CCCCC2)cc1`, the “activity change, negative = cytotoxic” value is 0.235% [at 35.3 µM] (inactive).

Consider `O=C(O)CCC(=O)c1ccc(-c2ccccc2)cc1`, for which the “activity change, negative = cytotoxic” value was 0.489% [at 35.3 µM] (inactive).

For `CCCCC(CC)COS(=O)(=O)O` (stereo not given), the “activity change, negative = cytotoxic” value is -2.43% (inactive).

`C=C(C)c1ccccc1`: the “activity change, negative = cytotoxic” value was 0.553% (inactive).

For `[Cl][Nd]([Cl])[Cl]`, the “activity change, negative = cytotoxic” value was -13.7% (inactive).

Take `CC(C)C1CCC(C(=O)N[C@H](Cc2ccccc2)C(=O)O)CC1` (stereo not given in full): the “activity change, negative = cytotoxic” value is 1.05% [at 35.3 µM] (inactive).

Take `Cc1oc(=O)oc1COC(=O)[C@@H]1N2C(=O)[C@@H](NC(=O)[C@H](N)c3ccccc3)[C@H]2SC1(C)C`: the “activity change, negative = cytotoxic” value is 0.178% [at 35.3 µM] (inactive).

`COc1ccc(CCN(C)CCCN2CCc3cc(OC)c(OC)cc3CC2=O)cc1OC`: the “activity change, negative = cytotoxic” value is 0.288% [at 35.3 µM] (inactive).

Consider `Nc1ccc(NC(=O)c2ccc(N)cc2)cc1`, for which the “activity change, negative = cytotoxic” value is 0.93% (inactive).

For the molecule `CCOC(=O)N1CCC(Nc2ccc(Cl)cc2N)CC1`, the “activity change, negative = cytotoxic” value was -2.82% [at 35.3 µM] (inactive).

For the molecule `CC(C)(C)NCC(O)COc1cccc2c1C[C@H](O)[C@H](O)C2` (stereo not given in full), the “activity change, negative = cytotoxic” value was 3.67% [at 35.3 µM] (inactive).

`Nc1nc2ccc(OC(F)(F)F)cc2s1`: the “activity change, negative = cytotoxic” value was -4.94% [at 35.3 µM] (inactive).

For the molecule `Nc1c(Cl)cc(Cl)cc1[N+](=O)[O-]`, the “activity change, negative = cytotoxic” value is 0.845% (inactive).

In the case of `CCO[Si](C)(CCCOCC1CO1)OCC` (stereo not given), the “activity change, negative = cytotoxic” value was 0.136% (inactive).

On to `CCN(CC)c1cccc(O)c1`, for which the “activity change, negative = cytotoxic” value was 1.27% (inactive).

As to `CCCCCCOC(=O)CCCCC`, the “activity change, negative = cytotoxic” value is -0.375% (inactive).

Take `Cc1c[nH]c2ccccc12`: the “activity change, negative = cytotoxic” value was 0.122% [at 35.3 µM] (inactive).

Turning to `CNc1c2c(nn1C)CCCC2`, the “activity change, negative = cytotoxic” value was 0.18% [at 35.3 µM] (inactive).

For `CC(C)(O)CCc1ccccc1`, the “activity change, negative = cytotoxic” value was -0.162% (inactive).

Regarding `C1CCCCC1`, the “activity change, negative = cytotoxic” value was -2.6% (inactive).

Consider `Cc1cccc(C)c1NC(=O)c1cc(S(N)(=O)=O)c(Cl)cc1O`, for which the “activity change, negative = cytotoxic” value is 0.167% [at 35.3 µM] (inactive).

Turning to `N[C@@H](Cc1cc(I)c(O)c(I)c1)C(=O)O`, the “activity change, negative = cytotoxic” value is -3.61% [at 35.3 µM] (inactive).

Consider `COC(=O)c1sccc1S(N)(=O)=O`, for which the “activity change, negative = cytotoxic” value was -2.54% (inactive).

As to `COC(=O)CC(C(C)=O)C(=O)OC` (stereo not given), the “activity change, negative = cytotoxic” value is 0.888% (inactive).

In the case of `COc1ccc(-n2nc(C(F)F)cc2-c2ccc(S(C)=O)cc2)cc1` (stereo not given), the “activity change, negative = cytotoxic” value was -1.58% (inactive).

`C1=CCC2CC=CC2C1` (stereo not given): the “activity change, negative = cytotoxic” value is 0% (inactive).

Consider `CO[C@@H]1[C@@H](OC)[C@H](C)[C@@](O)(CC(=O)O)O[C@H]1[C@H](C)[C@H]1O[C@@]2(CC[C@@](C)([C@H]3CC[C@@](C)([C@@H]4O[C@@H]([C@H]5O[C@](C)(O)[C@H](C)C[C@@H]5C)C[C@@H]4OC4C[C@H](OC)[C@@H](OC)[C@H](C)O4)O3)O2)C[C@H](O)[C@H]1C` (stereo not given in full), for which the Potency is 5.35 µM (active).

Take `Oc1ccc2c(c1)Cc1ccccc1-2`: the “activity change, negative = cytotoxic” value is -11.8% (inactive).

As for `CC(=O)Oc1cccc(O)c1`, the “activity change, negative = cytotoxic” value was 2.57% [at 35.3 µM] (inactive).

On to `NC(=O)c1ccccc1[N+](=O)[O-]`, for which the “activity change, negative = cytotoxic” value was 1.27% (inactive).

As for `CCCCCCCCCCCCCC(=O)OCC(O)CO` (stereo not given), the “activity change, negative = cytotoxic” value was 1.11% (inactive).

In the case of `COc1ccc(-c2cc(C(F)F)nn2-c2ccc(S(N)(=O)=O)cc2)cc1F`, the “activity change, negative = cytotoxic” value was -13.7% [at 35.3 µM] (inactive).

As for `CC1=C2[C@@H]([C@H](C)CC[C@H]2/C=C(\C)C(=O)O)[C@H](O)C1`, the “activity change, negative = cytotoxic” value is 1.48% (inactive).

Consider `O=C(CCS)OCC(COC(=O)CCS)(COC(=O)CCS)COC(=O)CCS`, for which the “activity change, negative = cytotoxic” value is 0.475% (inactive).

Regarding `CCN(CC)CCNC(=O)c1cc(Cl)c(N)cc1OC`, the “activity change, negative = cytotoxic” value is 1.43% [at 35.3 µM] (inactive).

With `CC[C@H]1OC(=O)[C@H](C)[C@@H](O[C@H]2C[C@@](C)(OC)[C@@H](O)[C@H](C)O2)[C@H](C)[C@@H](O[C@@H]2O[C@H](C)C[C@H](N(C)C)[C@H]2O)[C@](C)(O)C[C@@H](C)C(=O)[C@H](C)[C@@H](O)[C@]1(C)O`, the “activity change, negative = cytotoxic” value is -7.37% [at 35.3 µM] (inactive).

With `CCOCCC(=O)OCC`, the “activity change, negative = cytotoxic” value is 1.23% (inactive).

In the case of `CSCC[C@H](NC(=O)[C@H](Cc1c[nH]c2ccccc12)NC(=O)CCNC(=O)OC(C)(C)C)C(=O)N[C@@H](CC(=O)O)C(=O)N[C@@H](Cc1ccccc1)C(N)=O`, the “activity change, negative = cytotoxic” value was 3.15% [at 35.3 µM] (inactive).

`CCCC(=O)OC(=O)CCC`: the “activity change, negative = cytotoxic” value was 1.59% (inactive).
